Compound activity (PubChem)
A selection: hits, their analogues and other compounds. The true share with any hit is near 7.3%.
HCV inh = inhibitors of hepatitis C virus infection | Potency, µM (doses to about 41.8 µM), inactives show at the highest dose activity change, negative = inhibition, hits mostly inhibitors | 3.4% of 340,000 active | Huh7.5.1 HCVcc-Cre infection, luciferase reporter, 44 h; note: potency is the fitted concentration of half-maximal effect
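1,000 cells/well; 4 h culture; + compound; + HCVcc-Cre (~0.5 moi); 44 h; luciferase substrate, RT 15 min; read 15 sec.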
FMDV inh = foot and mouth disease virus antiviral activity; FMDV antiviral cell-based qHTS; Potency, µM (highest dose often 57.9 µM), inactives show at the top dose activity change, negative = inhibition, most hits filed as inhibitors; 1.2% of 410,000 active; AID 1159524; calls by dose curve; tested in HEK293T cells; note: read-out not given here; potency is the fitted concentration of half-maximal effect; nearly all actives have a fitted effect of over 45% in size
HCMV inh = inhibitors of human cytomegalovirus | HFF cells, HCMV-luciferase reporter, 72 h; stronger effect = lower value | activity change, negative = inhibition, % at 57.5 µM | 4.5% of 410,000 active | AID 1259415; in the data active = activity change below about -60%; inconclusive = no clear call, values can overlap the other calls; inactive = above about -39%
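Luciferase read-out from HCMV-luciferase-infected HFFs (MOI 1 PFU/cell) 72 h post infection at 37C; compounds added after 16 h cell attachment; activity normalized between buffer-only basal and Salinomycin (10uM) inhibitor controls.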
AmpC inh detg = blocks E. coli AmpC beta-lactamase in detergent assay | AmpC hydrolysis of nitrocefin, absorbance 480 nm, 0.01% Triton | Potency, µM (doses to about 114 µM), inactives show at the top dose activity change, negative = inhibition, actives largely listed as inhibitors | 0.041% of 370,000 active | P00811;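 note: potency is the fitted concentration of half-maximal effect; 0% = no-compound wells and -100% = no-enzyme wells; nearly all actives have a fitted effect of over 25% in size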
Target sequence (P00811 whole entry, looked up): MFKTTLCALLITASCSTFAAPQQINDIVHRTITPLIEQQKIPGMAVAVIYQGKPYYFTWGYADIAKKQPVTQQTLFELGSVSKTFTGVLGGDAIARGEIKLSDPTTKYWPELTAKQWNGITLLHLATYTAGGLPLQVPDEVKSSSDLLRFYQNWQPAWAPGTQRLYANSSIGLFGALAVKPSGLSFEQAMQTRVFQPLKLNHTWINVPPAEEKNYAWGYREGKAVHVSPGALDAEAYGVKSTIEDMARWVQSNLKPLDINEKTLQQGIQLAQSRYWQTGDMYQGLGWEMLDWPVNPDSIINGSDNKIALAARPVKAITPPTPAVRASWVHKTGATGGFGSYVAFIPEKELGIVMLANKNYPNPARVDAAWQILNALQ
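20 mM phosphate pH 7.0 + 0.01% (detergent screen) or 0.0001% Triton X-100; 5.3 nM AmpC reagent; cpd preinc 15 min RT; nitrocefin (800 uM stock) to start; A480 q20 s × 4 min; Activity was normalised to no-enzyme and no-compound control wells.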
AmpC no deterg = AmpC beta-lactamase inhibition without detergent | AmpC nitrocefin hydrolysis, absorbance 480 nm, 0.0001% Triton | Potency, µM (doses to about 57.1 µM), inactives show at the highest dose activity change, negative = inhibition, usual class: inhibitors | 0.52% of 330,000 active;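 note: potency is the fitted concentration of half-maximal effect; plate controls were no compound for no effect and no enzyme for full effect; nearly all actives have a fitted effect of over 20% in size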
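AmpC (5.3 nM in the dispensed reagent) in 20 mM phosphate pH 7.0 with 0.01% (detergent screen) or 0.0001% Triton X-100 was preincubated with compounds for 15 min at room temperature. Nitrocefin was then added from an 800 uM solution, and hydrolysis was followed at 480 nm.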
* = called active by the depositor; ? = inconclusive; . = no result shown; ! = a repeat was not active; [ ] = another dose, or the depositor's remark. Unless noted, calls come from the whole dose curve; as a rule, active = well fitted curve in the direction sought with a large enough effect; inconclusive = small, poorly fitted or top-dose-only effect, or another doubt; inactive = no such curve, though single readings can be large; an effect the other way counts as inactive or inconclusive. Unless noted, % is set by controls: 0 for no effect and ±100 for the full control effect.

SMILES	HCV inh	FMDV inh	HCMV inh	AmpC inh detg	AmpC no deterg
Cc1ccc(C)c(N2CCN(C(=O)C3CCN(c4nc(-c5ccc(C(C)C)cc5)no4)CC3)CC2)c1	.	?	-63.2*	-3.2%	.
O=C(NCc1ccccc1)C(=O)NCC1OCCN1S(=O)(=O)c1ccc([N+](=O)[O-])cc1 (stereo unspecified)	-3.0%	-7.8%	-77.5*	2.9%	-48.9%
Cc1c(Cl)cccc1NC(=O)CCCCCN1C(=O)CCC1=O	13.4%	13.7%	25.9	?	-14.1%
COc1ccc(-c2noc(CSc3nnc(Cc4ccccc4)n3-c3ccc(Cl)cc3)n2)cc1	14.1µM*	-20.3%	-2.3	?	11.0%
COc1ccc(-c2cc(NC=O)c3ncc(-c4ccc(OC)c(OC)c4)n3c2)cn1	.	.	-12.0	.	.
COc1ccccc1-n1c(/C=C/c2ccccn2)nc2ccccc2c1=O	?	?	-101.1*	-6.7%	45.0%
COc1cc(C(=O)Nc2ccc(NC(=O)c3ccc(C(C)(C)C)cc3)cc2)cc(OC)c1OC	.	?	30.8	9.0%	.
COc1ccc2c(c1)c1c(c(=O)n(-c3ccc(F)c(Cl)c3)c(=O)n1CC(=O)N1CCCC1)n2C	.	-2.9%	11.1	-2.8%	.
COC(=O)C1(O)CC(c2ccccc2)C(C(=O)c2ccccc2)N1c1ccc(F)cc1 (stereo unspecified)	.	.	-29.7	.	.
COc1ccc2c(c1)-c1nc(N)sc1CC2	?	26.6%	?	2.1%	-26.0%
CCCS(=O)(=O)NC(=O)C1(C)CCN1C(=O)Cc1ccc(Cl)cc1Cl (stereo unspecified)	.	-13.9%	-13.0	.	.
Cc1ccc(Cn2ncc3c(N4CCN(CC#N)CC4)ncnc32)cc1	?	31.6µM*	-10.9	-3.0%	33.1%
C[C@H](c1ccccc1)N1C[C@@H](COCc2ccccc2)Oc2cccc(F)c2S1(=O)=O	.	.	-39.2	.	.
COCC(=O)Nc1cc(C(=O)N2CCc3ccccc3C2)c2c(c1)nc(-c1ccncc1)n2C	.	-12.6%	.	.	.
CSCCC(NC(=O)c1ccccc1Br)C(=O)NC(C)CCc1ccccc1 (stereo unspecified)	.	19.1%	-27.4	7.0%	-6.4%
COC(=O)Cn1c(CN(C)Cc2ccccc2)nc2c1c(=O)n(C)c(=O)n2C	-12.6%	?	-17.0	-14.8%	8.9%
CN(C)CCN(C(=O)c1cccc2ccccc12)c1nc2cc3c(cc2s1)OCO3	10µM*	-16.7%	-111.8*	-4.9%	164.1%
CSCCC(NC(=O)c1ccccc1Br)C(=O)NNC(=O)c1cc(C)oc1C (stereo unspecified)	-14.4%	-23.0%	-62.8*	.	-19.7%
Cn1nc(C(=O)NCc2ccc(Cl)cc2)c2c1-c1ccccc1S(=O)(=O)C2	-3.3%	-19.9%	-82.1*	0.6%	-34.1%
CC1=CC(=O)C(C(C)C)=C/C1=C(\c1cc(C(C)C)c(OP(=O)(O)O)cc1C)c1ccccc1C(=O)O	?	-1.6%	-98.2*	0.2%	-29.5%
CCCCCC1CCC(c2n[nH]c(=S)n2C)CC1 (stereo unspecified)	-2.6%	7.0%	-82.3*	?	-17.2%[2.29 µM]
Cc1ccc(C)c(S(=O)(=O)N2[C@@H]3CC[C@@H](C3)[C@H]2c2nc3c(OCC4CCOCC4)cccc3[nH]2)c1	.	.	1.0	.	.
CCOC(=O)c1ccc(N2C(=O)c3n[nH]c(-c4ccco4)c3C2c2cccc(F)c2)cc1 (stereo unspecified)	.	?	-97.9*	7.9%	.
COc1ccc(Nc2nccc3c2cc(-c2cccc(C(F)(F)F)c2)n3C)c(OC)c1	.	.	14.8	.	.
COc1cc(/C=C2\SC(=S)N(CC(=O)Nc3cccnc3)C2=O)cc(OC)c1OC	8.9%	?	-12.3	4.3%	-14.1%
SMILES	HCV inh	FMDV inh	HCMV inh	AmpC inh detg	AmpC no deterg
CCC(NS(=O)(=O)c1cccs1)c1ccc(C)cc1 (stereo unspecified)	2.0%	0.7%	-31.4	2.7%	-23.0%
OCc1cn(-c2ccccc2)nc1-c1ccc2c(c1)OCCO2	11.2µM*	-19.4%	80.8	14.5%	-3.7%
CSc1ccc(CNC(=O)C2CCCN(S(=O)(=O)N(C)c3ccc(F)cc3)C2)cc1 (stereo unspecified)	.	?	-60.5*	16.2%	.
Cc1ccc(Cl)cc1N1CCN(C(=O)c2cc3c(=O)[nH]c4ccccc4c3n2C)CC1	8.91µM*!	7.94µM*	-94.9*	3.6%	44.7%
COc1ccc(CCNC(=O)c2ccc3c(c2)N(Cc2ccccc2)CCS3)cc1OC	10µM*	?	0.0	1.3%	31.4%
CC(C)n1c(=S)[nH]c2ccccc2c1=O	-16.1%	8.8%	?	-4.7%	-31.7%
Cc1cccc(Nc2nc(-c3sc(C)nc3C)cs2)c1	2.82µM*	?	22.3	?	-8.1%
C[C@H]1[C@@H](c2ccccc2)Oc2ccc(Cl)cc2S(=O)(=O)N1Cc1ccc(Cl)cc1	.	.	-19.0	.	.
CN1CCC(OC2c3ccccc3CCc3ccccc32)CC1	.	-24.3%	?	.	.
CCCc1nc2ccccc2c(=O)n1-c1ccccc1OC	8.0%	-16.2%	-40.0	-15.7%	-3.9%
CCCOc1ccc(-c2nnc(-c3ccncc3)o2)cc1	11.2µM*	5.3%	23.5	?	-23.2%
COc1ccc(CCNC(=O)c2cc(-c3ccc(C)cc3)nc3n[nH]c(-c4ccc(F)cc4)c23)cc1OC	.	-8.8%	-21.4	-7.0%	.
O=C(N/N=C/c1ccc(O)c(O)c1)c1cccc(S(=O)(=O)N2CCCCC2)c1	18.4%	-12.4%	11.8	3.6%	14.1µM*
O=C1OC(c2ccccc2)(c2ccc(O)cc2)c2ccccc21 (stereo unspecified)	?	-12.0%	-0.8	.	.
COc1ccc(S(=O)(=O)Nc2cc(Sc3ncn[nH]3)c(O)c3ccccc23)cc1	31.6µM*	.	-77.6*	-5.3%	-27.6%
Cc1nnc2nc(-c3ccccc3)nc(-c3ccccc3)n12	?	8.7%	-79.7*	4.5%	-13.0%
CCCSCCCNC(=O)CN1C(=O)COc2ccc(S(=O)(=O)N3CCC(C)CC3)cc21	.	-13.5%	-7.7	9.3%	.
COc1ccc(OC)c(/C=N/NC(=O)c2ccc(Cn3cc([N+](=O)[O-])cn3)o2)c1	?	-17.2%	?	?	39.8µM*
COc1ccc([N+](=O)[O-])cc1N(CC(O)CN(C)C)S(=O)(=O)c1ccccc1 (stereo unspecified)	3.8%	-4.6%	-26.5	-2.7%	-17.0%
O=[N+]([O-])c1ccccc1S(=O)(=O)c1ccccc1[N+](=O)[O-]	4.8%	-10.0%	7.9	?	-13.6%
CCc1nc(N2CCN(C(=O)c3ccccc3)CC2)c(C#N)c2c1COC(C)(C)C2	?	?	-62.1*	?	68.7%
O=C(CN1Cc2ccccc2C1=O)Nc1ccc2c(c1)OCCO2	-3.1%	27.6%	0.0	0.3%	2.4%
